Among the data in PubChem BioAssay (NCATS) are Potency, activity change % (negative = inhibition) and outcome values, retold here.

Values joined by “and” are separate entries in the source; they are usually repeats but may differ in a detail not shown here. Identical values can stand only once. Values without a mark were called inactive. Records with an inconclusive call do not appear. Active and inactive are the calls of the source. Unless noted, calls come from the whole dose curve; as a rule, active = well fitted curve in the direction sought with a large enough effect; inconclusive = small, poorly fitted or top-dose-only effect, or another doubt; inactive = no such curve, though single readings can be large; an effect the other way counts as inactive or inconclusive.

The target of assay [1] is Voltage-gated inwardly rectifying potassium channel KCNH2 (Homo sapiens) (UniProt Q12809). The experiment in a line: qHTS Assay for Small Molecule Inhibitors of the Human hERG Channel Activity (AID 588834).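 Note: lower thallium flux fluorescence means stronger hERG block; nearly all actives have a fitted effect of over 50% in size.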 Note: potency is the fitted concentration of half-maximal effect. The essentials: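 Kinetic FDSS fluorescence; U2OS + hERG BacMam (~100 virus particles/cell); FluxOR Tl+ flux; ~10 min cpd; AC50 (Hill).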
(In general: qHTS replaces the single test concentration by a dilution series.)

Assay [2] deals with Luciferin 4-monooxygenase (Photinus pyralis) (UniProt P08659). The experiment in a line: Biochemical firefly luciferase enzyme assay for NPC (AID 624030).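 Note: purified P. pyralis luciferase at 10 nM with luciferin and ATP substrate; series mostly up to about 59 µM; 0% = DMSO and -100% = full luciferase inhibition by PTC124 control; nearly all actives have a fitted effect of over 70% in size.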 An outline of the steps:
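Direct inhibition of firefly luciferase enzyme (10 nM final, 50 mM Tris Acetate) assessed by luminescence within 5 minutes. Percent activity scaled between DMSO and PTC124 positive control, with concentration-effect curves classified by fit quality and response.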

A short description of assay [3]: S16 Schwann cell viability assay (CellTiter-Glo assay) (AID 624031).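 Note: native untransfected S16 rat Schwann cells; cellular ATP luminescence as a viability measure; series mostly up to about 58 µM; plate controls were DMSO-treated cells for no effect and cell-free wells for full effect; nearly all actives have a fitted effect of over 70% in size.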 The essentials:
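Following overnight culture in 10% FBS DMEM, parental S16 rat Schwann cells are dosed for 24 h at 37 °C. Viability is read as CellTiter-Glo luminescence and expressed as % activity relative to DMSO (0%) and no-cell wells.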

Assay [4] can be described thus: S16 Schwann cell PMP22 intronic element firefly luciferase assay (AID 624032).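 Note: series mostly up to about 58 µM; plate controls were DMSO for no effect and PTC124 positive control mean for full effect; nearly all actives have a fitted effect of over 30% in size.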 The essentials:
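Luciferase reporter of PMP22 intronic-element expression in stably transfected S16 rat Schwann cells, read by ONE-Glo luminescence after 24 h compound exposure at 37 C. Activity scaled between DMSO (0%) and positive-control PTC124; concentration-effect curves quality-classified.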

Assay [5] deals with Glutaminase kidney isoform, mitochondrial (Homo sapiens) (UniProt O94925). The experiment in a line: qHTS for Inhibitors of Glutaminase (GLS): LOPAC Validation (AID 624146). Note: nearly all actives have a fitted effect of over 60% in size. Note: potency is the fitted concentration of half-maximal effect. An outline of the steps:
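Assay buffer: 45 mM KH2PO4 pH 8.2, 0.02% Tween-20. hKGA acts on L-glutamine (1 mM solution added); product glutamate is reported by an oxidase/peroxidase Amplex Red coupling, with fluorescence taken at baseline and 30 min.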

Assay [6] is described as follows: qHTS of Trypanosoma Brucei Inhibitors: LOPAC Validation (AID 624147). Note: 0% is about no effect. An outline of the steps: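 Glycolytic pyruvate kinase of T. brucei was incubated with substrate, test compound and 130 uM ADP for 45 minutes at room temperature. Luminescent Kinase-Glo Plus signal was measured after 10 minutes.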
The target of assay [7] is Glucagon-like peptide 1 receptor (Homo sapiens) (UniProt P43220). The experiment in a line: qHTS of GLP-1 Receptor Agonists: LOPAC Validation (AID 624148).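 Note: luminescence from a luciferase reporter switched on by cAMP; 0% is about no effect; higher luminescence signal means agonism.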 The essentials:
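Agonism scored as increased luciferase luminescence driven by cAMP in HEK293 clones carrying GLP-1R. Cells settled 12 hours, received compound for 4-6 hr at 37 deg C, 5% CO2, and were read after 12 min detection reagent at RT.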

The nature of assay [8]: HTS Assay for Allosteric Antagonists of the Human D2 Dopamine Receptor: Hit Validation in HTRF (AID 624455).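 Note: stable D1 dopamine receptor cell line scored for blocking the D1 response; % is set by controls: 0 for no effect and ±100 for the full control effect.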 An outline of the steps:
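First, antagonism was screened by calcium flux in a force-coupled, inducible Hek293 Trex D2 line challenged with EC80 dopamine. Hits then went into an HTRF assay in cells stably expressing D1, testing inhibition of the D1 response.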
A general note: TR-FRET usually uses a lanthanide donor and a delayed reading to cut background.

Assay [9] addresses Thyroid hormone receptor beta (Homo sapiens) (UniProt P10828). The experiment in a line: qHTS assay for small molecule antagonists of thyroid hormone receptor beta signaling (AID 588547; active = well fitted inhibition curve with a large enough effect in the signal ratio, with a control signal flat, not every such curve was filed as active; the % refers to the signal ratio;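 note: cells stimulated with 0.4 nM T3 agonist during compound exposure; series mostly up to about 77 µM; % is set by controls: 0 for no effect and ±100 for the full control effect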). As to conditions: TR-UAS-bla HEK293, beta-lactamase ratio, antagonist mode, 18 h. An outline of the steps:
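Inhibition of T3-driven (0.4nM final) beta-lactamase reporter activity was measured over 0.59 nM to 92 uM compound after 18 h at 37 C. The cells were GripTite HEK293 TR-UAS-bla in charcoal/dextran-stripped serum, with CCF4 ratio read-out and IC50 from Hill fits.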

Assay [10] is described as follows: S16 Schwann cell PMP22 intronic element beta-lactamase assay (AID 624044; calls by dose curve;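 note: 0% = DMSO and -100% = potassium clavulanate positive control; nearly all actives have a fitted effect of over 15% in size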). The essentials: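 Rat S16 Schwann cells with beta-Lac driven by a PMP22 intronic element, compound-treated 24 h at 37 °C. LiveBLAzer FRET B/G read: 460 nm normalized to potassium clavulanate vs DMSO; 535 nm FRET as viability; concentration-effect curves classified.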
Assay [11] can be described thus: qHTS of Nrf2 Activators: LOPAC Validation (AID 624149). Note: 0% is about no effect. The essentials: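 Luminescence read-out of ARE-luciferase activation: AREc32_Fluc cells treated with compounds for 24 hr at 37 deg C, then lysed with Steady-Glo for 30 min at room temperature before reading.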
Assay [12] in a line: qHTS assay for small molecule agonists of the antioxidant response element (ARE) signaling pathway (AID 651741; active = well fitted activation curve with a large enough effect in the signal ratio; the % refers to the signal ratio; note: potency is the fitted concentration of half-maximal effect; for activation: % of control where 0% means no effect). An outline of the steps:
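Quantitative HTS in HepG2 cells stably expressing an ARE-beta-lactamase reporter; 16 h compound exposure at 37 C, followed by 2 h room-temperature incubation with LiveBLAzer B/G FRET substrate and fluorescence measurement.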

Chain of Luciferin 4-monooxygenase (Photinus pyralis) (P08659 whole entry, looked up): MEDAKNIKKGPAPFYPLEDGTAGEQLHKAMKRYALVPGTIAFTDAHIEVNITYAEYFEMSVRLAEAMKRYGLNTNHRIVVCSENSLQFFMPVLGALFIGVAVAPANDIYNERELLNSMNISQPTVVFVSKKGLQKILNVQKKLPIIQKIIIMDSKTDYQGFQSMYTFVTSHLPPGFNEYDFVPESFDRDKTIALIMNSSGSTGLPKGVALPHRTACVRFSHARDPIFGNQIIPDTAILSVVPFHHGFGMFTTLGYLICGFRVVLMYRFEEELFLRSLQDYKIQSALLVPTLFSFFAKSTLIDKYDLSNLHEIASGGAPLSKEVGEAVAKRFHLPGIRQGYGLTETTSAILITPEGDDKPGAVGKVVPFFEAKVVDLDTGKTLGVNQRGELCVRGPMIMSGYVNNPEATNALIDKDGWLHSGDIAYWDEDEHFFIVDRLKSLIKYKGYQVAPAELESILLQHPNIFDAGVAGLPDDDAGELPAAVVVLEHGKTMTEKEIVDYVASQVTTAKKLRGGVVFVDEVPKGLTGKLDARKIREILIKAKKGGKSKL
Chain of Glucagon-like peptide 1 receptor (Homo sapiens) (P43220 whole entry, looked up): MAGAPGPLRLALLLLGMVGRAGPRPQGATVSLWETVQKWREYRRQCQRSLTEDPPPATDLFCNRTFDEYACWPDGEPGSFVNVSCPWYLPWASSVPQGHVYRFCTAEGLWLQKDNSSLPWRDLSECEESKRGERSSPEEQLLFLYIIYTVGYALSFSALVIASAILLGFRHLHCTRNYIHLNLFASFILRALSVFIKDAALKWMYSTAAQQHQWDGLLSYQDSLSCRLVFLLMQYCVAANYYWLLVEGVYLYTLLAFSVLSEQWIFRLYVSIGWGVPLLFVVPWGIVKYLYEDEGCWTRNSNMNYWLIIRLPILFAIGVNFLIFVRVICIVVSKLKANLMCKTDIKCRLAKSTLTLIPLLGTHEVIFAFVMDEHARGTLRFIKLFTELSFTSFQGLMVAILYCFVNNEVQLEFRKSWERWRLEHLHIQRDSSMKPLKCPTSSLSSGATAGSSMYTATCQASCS
Chain of Voltage-gated inwardly rectifying potassium channel KCNH2 (Homo sapiens) (Q12809 whole entry, looked up): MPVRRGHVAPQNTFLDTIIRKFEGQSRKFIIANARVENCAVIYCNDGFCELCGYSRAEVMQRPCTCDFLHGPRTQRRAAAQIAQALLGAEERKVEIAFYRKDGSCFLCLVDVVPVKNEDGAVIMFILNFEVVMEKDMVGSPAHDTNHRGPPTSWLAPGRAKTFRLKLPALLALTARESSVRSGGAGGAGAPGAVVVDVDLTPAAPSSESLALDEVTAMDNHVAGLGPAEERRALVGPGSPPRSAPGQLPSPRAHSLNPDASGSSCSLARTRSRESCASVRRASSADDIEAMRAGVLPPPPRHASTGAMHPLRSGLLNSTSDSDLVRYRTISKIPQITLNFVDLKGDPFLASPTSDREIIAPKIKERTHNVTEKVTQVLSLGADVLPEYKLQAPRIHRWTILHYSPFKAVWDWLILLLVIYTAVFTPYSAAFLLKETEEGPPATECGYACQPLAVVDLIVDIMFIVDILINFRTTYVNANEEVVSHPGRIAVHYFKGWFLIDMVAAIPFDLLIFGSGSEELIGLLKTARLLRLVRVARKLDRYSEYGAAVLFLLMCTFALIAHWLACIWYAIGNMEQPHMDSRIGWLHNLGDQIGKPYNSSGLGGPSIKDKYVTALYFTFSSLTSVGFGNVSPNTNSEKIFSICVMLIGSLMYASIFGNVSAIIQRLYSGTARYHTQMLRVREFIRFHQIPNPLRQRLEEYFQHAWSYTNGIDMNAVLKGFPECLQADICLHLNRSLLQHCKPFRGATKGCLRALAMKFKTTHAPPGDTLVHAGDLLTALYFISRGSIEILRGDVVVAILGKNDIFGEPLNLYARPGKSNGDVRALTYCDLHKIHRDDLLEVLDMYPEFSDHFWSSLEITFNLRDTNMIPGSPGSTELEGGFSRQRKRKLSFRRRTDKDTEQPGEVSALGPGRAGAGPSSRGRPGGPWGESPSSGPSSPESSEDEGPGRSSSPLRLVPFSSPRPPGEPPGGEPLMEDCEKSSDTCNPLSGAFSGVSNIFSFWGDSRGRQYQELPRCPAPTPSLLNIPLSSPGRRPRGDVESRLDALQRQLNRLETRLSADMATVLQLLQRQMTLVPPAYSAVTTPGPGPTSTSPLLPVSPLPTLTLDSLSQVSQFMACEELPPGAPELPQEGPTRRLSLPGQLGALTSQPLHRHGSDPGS
Chain of Thyroid hormone receptor beta (Homo sapiens) (P10828 whole entry, looked up): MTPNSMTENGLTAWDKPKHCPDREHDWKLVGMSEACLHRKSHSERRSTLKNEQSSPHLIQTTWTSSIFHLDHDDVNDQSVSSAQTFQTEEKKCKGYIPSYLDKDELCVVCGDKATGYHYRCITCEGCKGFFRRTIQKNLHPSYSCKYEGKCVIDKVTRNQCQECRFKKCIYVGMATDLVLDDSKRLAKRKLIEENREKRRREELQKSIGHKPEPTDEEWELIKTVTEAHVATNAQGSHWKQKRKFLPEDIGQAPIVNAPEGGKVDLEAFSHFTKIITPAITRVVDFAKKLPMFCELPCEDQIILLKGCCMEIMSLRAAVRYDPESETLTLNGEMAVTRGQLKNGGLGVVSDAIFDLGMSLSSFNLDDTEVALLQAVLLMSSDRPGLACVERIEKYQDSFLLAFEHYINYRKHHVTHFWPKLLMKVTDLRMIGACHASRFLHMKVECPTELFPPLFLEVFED
Chain of Glutaminase kidney isoform, mitochondrial (Homo sapiens) (O94925 whole entry, looked up, canonical isoform): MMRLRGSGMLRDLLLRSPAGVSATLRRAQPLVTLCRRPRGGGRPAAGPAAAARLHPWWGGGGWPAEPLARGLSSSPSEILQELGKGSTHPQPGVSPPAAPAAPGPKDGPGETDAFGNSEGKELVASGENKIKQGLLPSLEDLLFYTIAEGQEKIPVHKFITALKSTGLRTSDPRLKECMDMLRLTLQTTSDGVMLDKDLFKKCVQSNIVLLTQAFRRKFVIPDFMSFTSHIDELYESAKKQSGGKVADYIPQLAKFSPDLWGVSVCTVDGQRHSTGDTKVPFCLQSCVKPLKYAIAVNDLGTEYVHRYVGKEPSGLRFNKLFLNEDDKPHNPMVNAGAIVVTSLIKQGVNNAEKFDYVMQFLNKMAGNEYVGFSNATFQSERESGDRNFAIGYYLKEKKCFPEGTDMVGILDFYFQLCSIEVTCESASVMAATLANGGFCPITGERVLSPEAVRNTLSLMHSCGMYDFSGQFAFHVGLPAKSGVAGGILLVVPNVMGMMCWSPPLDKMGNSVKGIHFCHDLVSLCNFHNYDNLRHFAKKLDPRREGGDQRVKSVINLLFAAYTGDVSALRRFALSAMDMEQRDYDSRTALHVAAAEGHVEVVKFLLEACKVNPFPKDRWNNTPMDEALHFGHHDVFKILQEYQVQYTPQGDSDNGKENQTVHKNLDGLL

For `COc1nc(C)nc(Cl)c1NC1=NCCN1`, the Potency result in [1], in assay [2], in [3], in assay [4], in assay [5] and in assay [6] was “inactive” in each case. The Potency result in assay [7] and in [8] was “inactive” in each case.
For the molecule `NCCS(=O)(=O)O`, the activity change % (negative = inhibition) in [9] is -15.9%. Besides, the Potency entry in assay [1], in assay [2], in [3], in assay [4], in assay [10] and in [5] was “inactive” throughout. Also, the Potency entry in assay [6], in assay [7] and in assay [8] was “inactive” throughout.
In the case of `Cn1c(=O)c2c(ncn2C)n(C)c1=O`, the Potency entry in assay [1], in [2], in assay [3], in assay [4], in assay [5] and in [6] was “inactive” throughout. Besides, the Potency entry in [7], in assay [8] and in [12] was “inactive” throughout. Besides, the outcome in [11] was inactive.
Turning to `NS(=O)(=O)c1cc2c(cc1Cl)NCNS2(=O)=O`, the activity change % (negative = inhibition) in assay [9] was -1.87% and 13.1%. For the same molecule, the Potency entry in assay [1], in [2], in [3], in [4], in assay [5] and in assay [6] was “inactive” throughout. The Potency result in [7], in assay [8] and in assay [12] was “inactive” throughout. Moreover, the molecule was called inactive in assay [11].
Regarding `Cc1cn([C@H]2C[C@H](N=[N+]=[N-])[C@@H](CO)O2)c(=O)[nH]c1=O`, in [9], the activity change % (negative = inhibition) was 5.41% and 12%. Moreover, the Potency entry in assay [1], in [2], in [3], in [5], in assay [6] and in assay [7] was “inactive” each time. In assay [8], the Potency result is “inactive”.
`CC(C)C(=O)Nc1ccc([N+](=O)[O-])c(C(F)(F)F)c1`: the activity change % (negative = inhibition) in assay [9] was -0.269% and 16%. For the same molecule, the Potency entry in assay [1], in [2], in [3], in assay [5], in [6] and in assay [7] was “inactive” throughout. In addition, the Potency result in [8] was “inactive”.
Turning to `CN(Cc1cnc2nc(N)nc(N)c2n1)c1ccc(C(=O)N[C@@H](CCC(=O)O)C(=O)O)cc1`, the activity change % (negative = inhibition) in assay [9] is -21.4%. The Potency result in assay [1], in [3], in assay [4], in assay [5], in [6] and in [7] was “inactive” throughout. Also, in assay [11], the molecule was classed as inactive. In addition, the Potency in assay [12] is 0.154 µM (active).
On to `O=C(c1ccc(F)cc1)C1CCN(CCn2c(=O)[nH]c3ccccc3c2=O)CC1`, for which the Potency in assay [1] was 3.55 µM (active) and 562 nM (active). Also, the Potency entry in [2], in assay [3], in assay [4], in [10], in [5] and in assay [6] was “inactive” throughout. Also, the Potency entry in assay [7] and in assay [8] was “inactive” throughout. In addition, the outcome in assay [11] was inactive.
Consider `O=C1N(c2ccccc2)c2ccccc2C1(Cc1ccncc1)Cc1ccncc1`, for which the Potency entry in assay [1], in assay [2], in [3], in [4], in [10] and in assay [5] was “inactive” each time. In addition, the Potency entry in assay [6], in [7] and in [8] was “inactive” each time.
On to `N[C@@H](Cc1c[nH]c2ccc(O)cc12)C(=O)O`, for which, in assay [9], the activity change % (negative = inhibition) is -8.63%. The Potency result in assay [1], in assay [3], in assay [4], in assay [10], in assay [6] and in assay [7] was “inactive” throughout. The Potency result in assay [8] is “inactive”. Moreover, in assay [5], the Potency was 1.12 µM (active).
